Measured values reported in PubChem BioAssay AID720711 (National Center for Advancing Translational Sciences (NCATS), 2013).
In all, about 360,000 compounds went through this assay and about 290 (0.081%) were called active. The call rests on the fitted dose curve; in most records, active means well fitted activation curve with a large enough effect; inconclusive means small, poorly fitted or top-dose-only effect; inactive means no such curve, though single readings can be large or run the other way. Shown is part of a subset that was picked to be rich in actives. Entries that show only a call come without a potency.

Biological target: Rap guanine nucleotide exchange factor 4 (Homo sapiens) (UniProt Q8WZA2)
Assay: qHTS for Agonist of cAMP-regulated guanine nucleotide exchange factor 4 (EPAC2): primary screen; further: nearly all actives have a fitted effect of over 50% in size
Details: biochemical qHTS; Potency: EPAC2 activation; series mostly up to 154 µM
Summary of the method: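 Exchange assay: 100 nM EPAC2 with 250 nM Rap1B-BODIPY-GDP and 50 uM GDP. Fluorescence (ex 480/em 540 nm) read every 5 min for 30 min at room temperature. Data normalized to 6.5 mM cAMP as agonist control.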
Potency means the concentration at half of the fitted maximal effect.

Sequence of Rap guanine nucleotide exchange factor 4 (Homo sapiens) (Q8WZA2 whole entry, looked up): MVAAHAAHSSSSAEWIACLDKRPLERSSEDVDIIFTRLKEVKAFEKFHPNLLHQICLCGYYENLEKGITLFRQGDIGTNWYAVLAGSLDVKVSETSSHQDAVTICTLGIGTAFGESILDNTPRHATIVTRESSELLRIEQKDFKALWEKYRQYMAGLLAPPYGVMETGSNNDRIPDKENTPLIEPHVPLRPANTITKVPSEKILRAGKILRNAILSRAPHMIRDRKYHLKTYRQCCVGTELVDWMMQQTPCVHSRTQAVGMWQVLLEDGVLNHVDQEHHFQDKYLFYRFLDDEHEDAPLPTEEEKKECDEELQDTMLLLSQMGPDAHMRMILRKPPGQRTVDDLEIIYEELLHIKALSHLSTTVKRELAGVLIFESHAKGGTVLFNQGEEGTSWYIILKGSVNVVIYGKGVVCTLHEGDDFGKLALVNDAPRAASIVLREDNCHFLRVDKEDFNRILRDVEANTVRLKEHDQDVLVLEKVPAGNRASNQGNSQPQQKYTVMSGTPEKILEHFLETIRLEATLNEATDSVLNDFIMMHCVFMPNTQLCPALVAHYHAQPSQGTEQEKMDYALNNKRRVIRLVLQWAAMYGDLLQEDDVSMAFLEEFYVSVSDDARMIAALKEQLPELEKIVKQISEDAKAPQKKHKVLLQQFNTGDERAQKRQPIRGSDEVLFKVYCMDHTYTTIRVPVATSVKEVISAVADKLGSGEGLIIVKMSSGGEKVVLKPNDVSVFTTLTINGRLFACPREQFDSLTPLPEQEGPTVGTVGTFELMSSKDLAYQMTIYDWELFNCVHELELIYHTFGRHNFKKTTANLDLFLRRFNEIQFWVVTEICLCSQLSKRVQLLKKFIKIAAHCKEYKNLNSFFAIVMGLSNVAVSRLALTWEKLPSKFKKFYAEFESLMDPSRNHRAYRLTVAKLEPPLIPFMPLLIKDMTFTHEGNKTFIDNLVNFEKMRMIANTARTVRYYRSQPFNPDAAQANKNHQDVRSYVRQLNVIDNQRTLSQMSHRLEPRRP

Q: CCOC(=O)[C@]12CCCC=C1N(CCC1=CCCCC1)C(=O)[C@H](CC(=O)N1CCCCC1)C2 was tested. Which Potency did it give?
A: inactive

Q: With CCOC(=O)N1CCC(C(N)=O)CC1 as the compound, how does the Potency read?
A: inactive

Q: Which Potency does the source give for COCC(=O)N1CCc2ccc(NC(=O)c3ccccc3Cl)cc2C1 here?
A: inactive

Q: How did the Potency turn out when CCOc1cccc(C(=O)Nc2cnn(Cc3ccccc3)c2)c1 was run?
A: inactive

Q: How did the Potency turn out when COc1cc(C)c(Cl)cc1S(=O)(=O)n1ccnc1 was run?
A: inactive

Q: How did the Potency turn out when COc1ccc(NC(=O)CCCOc2ccc(C(C)=O)cc2)cc1S(=O)(=O)N1CCCCC1 was run?
A: inactive

Q: With CCOC(=O)c1cc2n(c1N)-c1ccccc1C2=O as the compound, how does the Potency read?
A: 89.1 µM (active)

Q: How did the Potency turn out when CCc1noc(C)c1C(=O)N1CCCC(N2CCN(c3ccc(F)cc3)CC2)C1 (stereo unspecified) was run?
A: inactive

Q: For O=C1CCc2cc(S(=O)(=O)N3CCC(C(=O)NCc4ccccc4Cl)CC3)ccc2N1, which Potency is on record?
A: inactive

Q: With COC(=O)[C@@]12C[C@@H](CC(=O)NCCCCc3ccccc3)C(=O)N(Cc3ccccc3)C1=CCC(C)(C)C2 as the compound, how does the Potency read?
A: inactive

Q: How did the Potency turn out when COCc1[nH][nH]c(=O)c1C=Nc1ccc(F)cc1F was run?
A: inactive

Q: CCCCN(C1CCS(=O)(=O)C1)S(=O)(=O)c1ccc(C(C)C)cc1 (stereo unspecified) was tested. Which Potency did it give?
A: inactive

Q: CN(Cc1nc2ccccc2c(=O)[nH]1)Cc1cc(=O)oc2ccc3ccccc3c12 was tested. Which Potency did it give?
A: inactive

Q: Cc1cc(Cl)c2oc(C(=O)N3CCC(O)(c4ccccc4)CC3)c(C)c2c1 was tested. Which Potency did it give?
A: inactive

Q: For CCOc1ccccc1NC(=O)C1CCC(CNc2c(N3CCOCC3)c(=O)c2=O)CC1 (stereo unspecified), which Potency is on record?
A: inactive

Q: Which Potency does the source give for Cc1cc(OCC(=O)N(C)c2c(N)n(Cc3ccccc3)c(=O)[nH]c2=O)c(C(C)C)cc1Cl here?
A: inactive

Q: How did the Potency turn out when Cc1cccc(-n2c(O)c(C=Nc3ccccc3N)c(=O)[nH]c2=O)c1 was run?
A: inactive

Q: How did the Potency turn out when Cc1ccc(S(=O)(=O)N2[C@@H](Cc3ccccc3)CO[C@H]2CC(=O)OCc2ccccc2)cc1 was run?
A: inactive

Q: With O=C(CCCl)Nc1ccc(S(=O)(=O)NCc2ccco2)cc1 as the compound, how does the Potency read?
A: inactive

Q: With CCOC(=O)c1sc(NC(=O)C2CSC3(C)CCC(=O)N23)nc1C (stereo unspecified) as the compound, how does the Potency read?
A: inactive

Q: For Cc1sc2ncn(CC(=O)NCCN(C)C)c(=O)c2c1S(=O)(=O)N1CCC(C)CC1, which Potency is on record?
A: inactive

Q: With COc1ccccc1CNS(=O)(=O)c1cc2c3c(c1)CCC(=O)N3CCC2 as the compound, how does the Potency read?
A: inactive

Q: How did the Potency turn out when Cc1cc(C)cc(N(CC(=O)NCC2CCCO2)S(=O)(=O)c2c(C)noc2C)c1 (stereo unspecified) was run?
A: inactive

Q: How did the Potency turn out when CCN(CC)c1ncnc2c1ncn2[C@H]1CN(Cc2cccs2)C[C@@H](CO)O1 was run?
A: inactive

Q: With Cc1ccc(CSc2nsc(C)c2C#N)cc1 as the compound, how does the Potency read?
A: inactive

Q: How did the Potency turn out when Cc1ccc(N=Cc2c(O)n(-c3nccs3)c(=O)c3ccccc23)c(C)c1 was run?
A: 70.8 µM (active)

Q: With C=CCNC(=O)CCCC(=O)NCC=C as the compound, how does the Potency read?
A: inactive

Q: C=C1C(=O)OC2C1CCC(C)=CCCC1(C)OC21 (stereo unspecified) was tested. Which Potency did it give?
A: inactive

Q: Cc1ccc(S(=O)(=O)N2CCC(C(=O)N[C@@H](C)C(=O)NCCc3ccccc3)CC2)cc1 was tested. Which Potency did it give?
A: inactive

Q: CCNC(=O)N1CCN(S(=O)(=O)c2ccc3c(c2)OCCCO3)CC1 was tested. Which Potency did it give?
A: inactive

Q: With CCn1cc(NC(=O)Nc2ccc(OC)c(OC)c2)c(C(N)=O)n1 as the compound, how does the Potency read?
A: inactive

Q: O=C(COC(=O)C1CC2C=CC1C2)Nc1ccccc1 (stereo unspecified) was tested. Which Potency did it give?
A: inactive

Q: For N#CCCN1CCN(S(=O)(=O)c2ccc(S(=O)(=O)NC3CC3)cc2)CC1, which Potency is on record?
A: inactive

Q: With CSc1nnnn1-c1c(C)cc(C)cc1C as the compound, how does the Potency read?
A: inactive

Q: CN(CC(=O)NCc1ccncc1)S(=O)(=O)c1ccc(Br)cc1 was tested. Which Potency did it give?
A: inactive

Q: Which Potency does the source give for COc1ccc(CNC(=O)c2ccc(-c3cccnc3)c3ccoc23)cc1OC here?
A: inactive

Q: For C=CCn1c(N)c(S(=O)(=O)c2cccs2)c2nc3ccccc3nc21, which Potency is on record?
A: 10 µM (active)

Q: Which Potency does the source give for CC(C)CNC(=O)/C=C/C(=O)O here?
A: inactive

Q: CCOC(=O)c1c(NC(=S)Nc2ccccc2)sc2c1CCN(C)C2 was tested. Which Potency did it give?
A: inactive

Q: For NC(=O)COC(=O)c1sc2cc(F)ccc2c1Cl, which Potency is on record?
A: inactive

Q: C=CCN1CN(S(=O)(=O)c2ccc(OC)cc2)c2nc3ccccc3nc21 was tested. Which Potency did it give?
A: inactive

Q: Nc1ccc2nn(-c3ccc(Cl)cc3)nc2c1 was tested. Which Potency did it give?
A: inactive

Q: With NC(=O)C1CCN(C(=O)c2ccc3c(=O)n(Cc4cccc(Br)c4)c(=S)[nH]c3c2)CC1 as the compound, how does the Potency read?
A: inactive

Q: Which Potency does the source give for COc1ccc(C(=O)Nc2nc(-c3ccc(OC)cc3)c(-c3ccc([N+](=O)[O-])cc3)s2)cc1 here?
A: 112 µM (active)

Q: How did the Potency turn out when COCCN1CCN(C(=O)c2cc(COc3ccc(F)cc3Cl)on2)CC1 was run?
A: inactive

Q: With Cc1cccc(C2c3[nH]c4ccccc4c3CCN2C(=O)c2cc(-c3cccn3C)n[nH]2)n1 (stereo unspecified) as the compound, how does the Potency read?
A: inactive

Q: With CN(CCc1ccccn1)C(=O)c1ccc(OC2CCN(CCc3ccccc3)CC2)cc1 as the compound, how does the Potency read?
A: inactive

Q: Which Potency does the source give for CSc1cc(C)[nH]c(=O)n1 here?
A: inactive

Q: Nc1ccccc1/C=N\N=C/c1ccccc1N was tested. Which Potency did it give?
A: inactive

Q: With CCC(C(=O)NCCC(C)C)N(Cc1ccccc1Cl)C(=O)c1snc(C(N)=O)c1N (stereo unspecified) as the compound, how does the Potency read?
A: inactive

Q: With Cc1ccc2c(=O)oc(N(C)C)nc2c1 as the compound, how does the Potency read?
A: inactive

Q: With CC(=O)NC12CC3CC(C1)CC(C(=O)N1CCN(S(=O)(=O)c4cccs4)CC1)(C3)C2 as the compound, how does the Potency read?
A: inactive

Q: With NC(=O)COc1ccc(NC(=O)c2ccccc2-c2ccccc2)cc1 as the compound, how does the Potency read?
A: inactive

Q: For Nc1nnc(SCC(=O)OCc2ccc(Cl)c(Cl)c2)s1, which Potency is on record?
A: inactive

Q: Which Potency does the source give for COc1cccc(N=c2oc3c(C)ncc(CO)c3cc2C(N)=O)c1 here?
A: inactive

Q: With Nc1nnc(SCCN2C(=O)c3ccccc3S2(=O)=O)s1 as the compound, how does the Potency read?
A: inactive

Q: COc1cccc(C2CC(c3cccs3)=NN2C(=O)CSC2=NCCS2)c1OC (stereo unspecified) was tested. Which Potency did it give?
A: inactive

Q: NC1=NOC(=O)C1C1CCCCC1 (stereo unspecified) was tested. Which Potency did it give?
A: inactive

Q: Which Potency does the source give for Cc1ccc(CNC(=O)c2ccc3c(c2)S(=O)(=O)c2ccccc2C3=O)cc1 here?
A: inactive

Q: Cc1occc1-c1nnc(SCC(=O)NC2(C#N)CCCC2)n1C was tested. Which Potency did it give?
A: inactive

Q: Which Potency does the source give for C[n+]1ccc(/C=C/c2c[nH]c3ccccc23)cc1 here?
A: 100 µM (active)

Q: With Cc1ccc(CNC(=O)C2CCN(S(=O)(=O)c3ccc4nc5c(c(C(=O)O)c4c3)CC(C)CC5)CC2)cc1 (stereo unspecified) as the compound, how does the Potency read?
A: inactive

Q: Which Potency does the source give for CC1CCN(c2ccc3c(c2)S(=O)(=O)c2cc(C(=O)O)ccc2C3=O)CC1 here?
A: inactive

Q: How did the Potency turn out when Cc1ccc(NC(=S)N2CCCC(c3ccccc3)=N2)cc1 was run?
A: inactive

Q: For COCC1CCN(C(=O)CCc2nnc(C3(c4ccc(Cl)cc4)CCC3)o2)C1 (stereo unspecified), which Potency is on record?
A: inactive

Q: COc1ccc(S(=O)(=O)NC(CC(=O)NCc2ccccc2OC)c2ccco2)cc1 (stereo unspecified) was tested. Which Potency did it give?
A: inactive

Q: CCCNC(=O)CCc1c(C)nc2c(c(C)nn2-c2ccccc2)c1C was tested. Which Potency did it give?
A: inactive

Q: How did the Potency turn out when COCCNC(=O)C1C(=O)Nc2ccccc2C(=O)N1c1ccc2c(c1)OCCO2 (stereo unspecified) was run?
A: inactive

Q: How did the Potency turn out when COc1ccccc1CCNC(=O)c1c(C)nn(CC(C)C)c1Cl was run?
A: inactive

Q: Which Potency does the source give for CCCCn1c(N)c(N(CCC(C)C)C(=O)c2ccc(COc3ccccc3)o2)c(=O)[nH]c1=O here?
A: inactive

Q: How did the Potency turn out when O=C(CSc1ccc(-c2cccs2)nn1)Nc1ccccc1F was run?
A: inactive

Q: With O=C(Nc1ccc(Br)cn1)C1CCN(S(=O)(=O)c2cccs2)CC1 as the compound, how does the Potency read?
A: inactive

Q: Which Potency does the source give for O=C1/C(=C/c2coc3ccc(O)cc3c2=O)SC(=S)N1c1ccccc1 here?
A: inactive

Q: How did the Potency turn out when CC(C)C[C@H]1CN=C(Nc2ccccc2)N1CC1CCCCC1 was run?
A: inactive

Q: For COC(=O)c1sc(N2CCN(Cc3ccccc3)CC2)nc1N, which Potency is on record?
A: inactive

Q: COc1ccc(-n2nc(C(=O)NCC(=O)N3CCC(C(N)=O)CC3)c3ccccc3c2=O)cc1OC was tested. Which Potency did it give?
A: inactive

Q: How did the Potency turn out when Oc1ccc2ccc3cccc[n+]3c2c1 was run?
A: 100 µM (active)

Q: For CCCN(CC(=O)Nc1ccc(OC)c(OC)c1)CC(=O)Nc1ccc(F)c(F)c1F, which Potency is on record?
A: inactive

Q: Which Potency does the source give for COCCNc1nc2nonc2nc1N(C)Cc1ccc(C)cc1 here?
A: inactive

Q: For COc1ccc(OCC(=O)OCC(=O)Nc2ccc(S(=O)(=O)N3CCCCC3)cc2)cc1, which Potency is on record?
A: inactive

Q: With O=C(NC1(C(F)(F)F)N=C2SCCN2C1=O)c1ccco1 (stereo unspecified) as the compound, how does the Potency read?
A: inactive

Q: How did the Potency turn out when Cn1c(=O)[nH]c(=O)c2c1[nH]c(=S)n2Cc1ccccc1 was run?
A: inactive

Q: CC1=C/C(=N\OS(=O)(=O)c2ccccc2)C=CC1=O was tested. Which Potency did it give?
A: inactive

Q: With O=[N+]([O-])c1ccc(CN2CC(N3CCC(c4ccccc4)CC3)CS2(=O)=O)cc1 (stereo unspecified) as the compound, how does the Potency read?
A: inactive

Q: How did the Potency turn out when O=C(C1CCC1)N1CCN(S(=O)(=O)c2ccc([N+](=O)[O-])cc2)CC1 was run?
A: inactive

Q: Which Potency does the source give for Cc1cccc(OCc2nnc(SCc3nc4cc(C(F)(F)F)ccc4c(=O)[nH]3)o2)c1 here?
A: inactive
